Measured values from the antibiotic and cytotoxicity screens of Wong et al. (2023).
The campaign covered roughly 39,000 compounds. About 3,300 (8.5%) were called active. The full list was thinned out, with actives kept by preference.

system: HepG2; test: cytotoxicity call (relative viability < 0.9); conditions: 10 µM

Structure (SMILES) | cytotoxicity call
C=CCC[C@@H](Cc1ccc(F)cc1)C(=O)OC[C@@H](NC(=O)[C@@H](CC=C)CC(=O)N(CCO)Cc1ccccc1)c1ccccc1 | active
C[C@@H]1CCCCO[C@@H](CN(C)S(=O)(=O)c2cccs2)[C@H](C)CN([C@H](C)CO)C(=O)c2cc(NS(=O)(=O)c3cn(C)cn3)ccc2O1 | inactive
O=C(CN1CCOCC1)NCC[C@H]1CC[C@@H](NC(=O)c2ccccc2F)[C@@H](CO)O1 | inactive
C[C@@H]1CN([C@H](C)CO)C(=O)c2cc(NC(=O)Nc3ccc(C(F)(F)F)cc3)ccc2O[C@@H](C)CCCCO[C@@H]1CN(C)S(=O)(=O)c1ccc(Cl)cc1 | inactive
CC12C=CC(=O)C=C1CCC1C2C(O)CC2(C)C1CCC2(O)C(=O)COC(=O)CCC(=O)O (stereo unspecified) | inactive
C[C@H]1CN([C@@H](C)CO)C(=O)CCCn2cc(nn2)CO[C@H]1CN(C)C(=O)Nc1cccc(Oc2ccccn2)c1 | inactive
CN1CCN(C(c2ccccc2)c2ccccc2)CC1 | inactive
C[C@H]1CCCCO[C@H](CN(C)S(=O)(=O)c2ccc(Cl)cc2)[C@@H](C)CN([C@@H](C)CO)C(=O)c2cc(NC(=O)c3ccncc3)ccc2O1 | inactive
C[C@@H]1CCCCO[C@@H](CN(C)S(=O)(=O)c2cccs2)[C@@H](C)CN([C@H](C)CO)C(=O)c2cc(NS(=O)(=O)c3ccc(Cl)cc3)ccc2O1 | inactive
C[C@@H]1CN([C@@H](C)CO)S(=O)(=O)c2ccc(C#CC3CC3)cc2O[C@H]1CN(C)Cc1ccc(F)cc1 | inactive
CC(=O)N1[C@@H]2c3cccc(=O)n3C[C@H]1[C@H](CO)[C@H]2C(=O)N1CCc2ccccc2C1 | inactive
C[C@@H]1CCCCO[C@H](CN(C)Cc2ccc(Cl)c(Cl)c2)[C@@H](C)CN([C@H](C)CO)C(=O)c2cc(NC(=O)NC3CCCCC3)ccc2O1 | inactive
COc1ccc2c3c(n(c2c1)C)[C@@H](CO)N(C[C@]13CCN(CC1)C(=O)c1ccccc1F)C(=O)Nc1ccc(cc1)F | inactive
CCCCCCCCCCCCCCCCCCCCCCCCCCCCO | inactive
COc1ccc(S(=O)(=O)Nc2ccc3c(c2)C(=O)N([C@@H](C)CO)C[C@H](C)[C@@H](CN(C)Cc2ccc4c(c2)OCO4)OCCCC[C@H](C)O3)cc1 | inactive
Cc1cccn2c(=O)c3cc(S(=O)(=O)c4ccc(Br)cc4)c(=N)n(CCCN4CCOCC4)c3nc12 | inactive
CCOc1nc2c(N)ncnc2n1CC | inactive
C[C@@H]1CN([C@@H](C)CO)C(=O)c2cc(-c3ccc(C(=O)N(C)C)cc3)cnc2O[C@@H]1CN(C)C(=O)CN(C)C | inactive
O=Cc1ccc[nH]1 | inactive
COc1ccc(S(=O)(=O)Nc2cccc3c2O[C@H](CN(C)S(=O)(=O)c2ccccc2)[C@@H](C)CN([C@H](C)CO)C3=O)cc1 | inactive
CC(C)NC(=O)Nc1ccc2c(c1)CC(=O)N([C@H](C)CO)C[C@H](C)[C@H](CN(C)C(=O)NC1CCCCC1)O2 | inactive

Structure (SMILES) | cytotoxicity call
O=C(C[C@@H]1C=C[C@H](NC(=O)C2CC2)[C@@H](CO)O1)NCCCN1CCOCC1 | inactive
C[C@H](CO)N1C[C@H](C)[C@H](CN(C)Cc2ccc(C(=O)Nc3ccccc3N)cc2)Oc2c(NS(=O)(=O)c3ccc(Cl)cc3)cccc2C1=O | active
COc1ccc(S(=O)(=O)Nc2ccc3c(c2)C(=O)N([C@H](C)CO)C[C@@H](C)[C@H](CN(C)C(=O)NC2CCCCC2)OCCCC[C@H](C)O3)cc1 | inactive
Nc1ccc(C(=O)O)cc1 | inactive
CN(C)CCC=C1c2ccccc2COc2ccc(CC(=O)O)cc21.Cl | inactive
C[C@@H]1CCCCO[C@H](CN(C)C(=O)Nc2ccc(F)cc2)[C@H](C)CN([C@H](C)CO)C(=O)c2cc(NS(=O)(=O)c3ccccc3)ccc2O1 | inactive
COc1ccc(O)c(N)c1 | active
Cc1ccc(S(=O)(=O)NCC[C@@H]2CC[C@@H](NS(=O)(=O)c3ccccc3Cl)[C@@H](CO)O2)cc1 | inactive
CC(C)CC#Cc1ccc2c(c1)O[C@H](CN(C)C(=O)C1CCOCC1)[C@H](C)CN([C@@H](C)CO)S2(=O)=O | inactive
C[C@H]1CCCCO[C@@H](CN(C)Cc2ccccc2)[C@@H](C)CN([C@@H](C)CO)C(=O)c2cc(NS(=O)(=O)c3ccc(Cl)cc3)ccc2O1 | active
CC[C@H]1OC(=O)[C@H](C)[C@@H](O[C@H]2C[C@@](C)(OC)[C@@H](O)[C@H](C)O2)[C@H](C)[C@@H](O[C@@H]2O[C@H](C)C[C@H](N(C)C)[C@H]2O)[C@](C)(O)C[C@@H](C)C(=O)[C@H](C)[C@@H](O)[C@]1(C)O | active
C[C@H]1CCCCO[C@H](CN(C)C(=O)Nc2cccc3ccccc23)[C@@H](C)CN([C@@H](C)CO)C(=O)c2cc(NS(=O)(=O)c3cn(C)cn3)ccc2O1 | inactive
CC(C)NC(=O)N(C)C[C@H]1Oc2c(NS(=O)(=O)c3ccc(F)cc3)cccc2C(=O)N([C@H](C)CO)C[C@H]1C | inactive
C[C@@H]1CN([C@@H](C)CO)C(=O)Cc2cc(NC(=O)Nc3ccccc3)ccc2O[C@H]1CN(C)S(=O)(=O)c1cn(C)cn1 | inactive
COc1ccc(NC(=O)Nc2ccc3c(c2)C(=O)N([C@H](C)CO)C[C@@H](C)[C@H](CN(C)S(=O)(=O)c2ccc(OC)cc2)OCCCC[C@@H](C)O3)cc1 | active
CC(C)NC(=O)N(C)C[C@@H]1Oc2ccc(NC(=O)CCCN(C)C)cc2C(=O)N([C@H](C)CO)C[C@H]1C | inactive
Cc1noc(C)c1S(=O)(=O)Nc1ccc2c(c1)CC(=O)N([C@@H](C)CO)C[C@@H](C)[C@H](CN(C)Cc1ccc3c(c1)OCO3)O2 | inactive
Cc1nc(CSCc2ccc(Cl)cc2Cl)cs1 | inactive
C=CC[C@@H](CC(=O)N[C@H](CO)Cc1ccccc1)C(=O)NCCOC(=O)[C@@H](CC=C)CC(=O)OC(C)(C)C | inactive
C[C@H]1CN([C@@H](C)CO)C(=O)c2cccc(NC(=O)NC3CCCCC3)c2O[C@H]1CN(C)S(=O)(=O)c1cn(C)cn1 | inactive
COCCOC(=O)N1C(=O)[C@@]2(c3ccccc31)[C@H](C(=O)Nc1nc3ccccc3s1)[C@H]1C(=O)O[C@H](c3ccccc3)[C@H](c3ccccc3)N1[C@@H]2c1ccccc1OCCO | inactive

Structure (SMILES) | cytotoxicity call
COc1ccc(NC(=O)Nc2ccc3c(c2)C(=O)N([C@H](C)CO)C[C@H](C)[C@@H](CN(C)CC2CCCCC2)OCCCC[C@@H](C)O3)cc1 | inactive
C[C@@H]1CN([C@@H](C)CO)C(=O)c2cc(NS(=O)(=O)c3cn(C)cn3)ccc2O[C@@H](C)CCCCO[C@@H]1CN(C)C | inactive
C[C@H]1CN([C@@H](C)CO)C(=O)Cc2cc(NS(=O)(=O)c3ccc(F)cc3)ccc2O[C@@H]1CN(C)Cc1ccncc1 | inactive
O=C(O)CCN1CCCC1=O | inactive
OCc1cccc(CO)c1F | inactive
Cc1ccc2c(N)[nH]nc2n1 | inactive
C[C@H](CO)N1C[C@H](C)[C@H](CN(C)C(=O)NC2CCCCC2)Oc2ccc(NC(=O)Nc3cccc4ccccc34)cc2C1=O | inactive
C[C@@H]1CN([C@@H](C)CO)C(=O)Cc2cc(NC(=O)Cn3cnnn3)ccc2O[C@@H]1CN(C)S(=O)(=O)c1ccc(F)cc1 | inactive
C[C@H]1CCCCO[C@H](CN(C)Cc2ccc3c(c2)OCO3)[C@@H](C)CN([C@@H](C)CO)C(=O)c2cc(NC(=O)C3CCCCC3)ccc2O1 | inactive
C[C@@H]1CN([C@H](C)CO)C(=O)c2cc(NS(=O)(=O)c3ccc(F)cc3)ccc2O[C@@H]1CN(C)Cc1ccc(Oc2ccccc2)cc1 | active
CC(C)NC(=O)N[C@@H]1CC[C@@H](CCN)O[C@@H]1CO | inactive
CN(CC(=O)NC1CCCC1)S(=O)(=O)c1ccc2c(c1)c(=O)n(C)c(=O)n2C | inactive
C[C@H](CO)N1C[C@H](C)[C@@H](CN(C)Cc2ccc3c(c2)OCO3)OCCCC[C@H](C)Oc2ccc(NC(=O)Cc3ccccc3)cc2C1=O | inactive
O=c1[nH]ncn1-c1ccccc1 | inactive
C[C@@H]1CN([C@H](C)CO)C(=O)c2cc(NC(=O)Nc3ccc(C(F)(F)F)cc3)ccc2O[C@H]1CN(C)Cc1ccc(C(F)(F)F)cc1 | active
C[C@H](CO)N1C[C@H](C)[C@@H](CN(C)C(=O)Cc2ccncc2)Oc2cc(C#CC3(O)CCCC3)ccc2S1(=O)=O | inactive
COCCOC(=O)N1C(=O)[C@@]2(c3cc(C#CC4=CCCCC4)ccc31)[C@H](C(=O)N1CCc3cc(OC)c(OC)cc3C1)[C@H]1C(=O)O[C@H](c3ccccc3)[C@H](c3ccccc3)N1[C@@H]2c1ccccc1OCCO | active
COc1ccc(C#Cc2ccc([C@@H]3[C@@H](CO)N4CCCCN(S(=O)(=O)c5cn(C)cn5)C[C@H]34)cc2)cc1 | inactive
C[C@@H]1CN([C@H](C)CO)C(=O)c2cc(NS(=O)(=O)c3ccc(F)cc3)ccc2O[C@@H](C)CCCCO[C@@H]1CN(C)C(=O)Cc1ccccc1 | inactive
